Source: PubChem BioAssay AID588453 (National Center for Advancing Translational Sciences (NCATS), 2011)
Hit rate of the full screen: of about 390,000 compounds, about 4,000 (1%) were called active. About 4% were inconclusive and are not listed. The call rests on the fitted dose curve; in most records, active means well fitted inhibition curve with a large enough effect; inconclusive means small, poorly fitted or top-dose-only effect; inactive means no such curve, though single readings can be large or run the other way. The sample as a whole holds a higher share of actives than the screen did.

Biological target: Thioredoxin reductase 1, cytoplasmic (Rattus norvegicus) (UniProt O89049)
Sequence (O89049 whole entry, looked up): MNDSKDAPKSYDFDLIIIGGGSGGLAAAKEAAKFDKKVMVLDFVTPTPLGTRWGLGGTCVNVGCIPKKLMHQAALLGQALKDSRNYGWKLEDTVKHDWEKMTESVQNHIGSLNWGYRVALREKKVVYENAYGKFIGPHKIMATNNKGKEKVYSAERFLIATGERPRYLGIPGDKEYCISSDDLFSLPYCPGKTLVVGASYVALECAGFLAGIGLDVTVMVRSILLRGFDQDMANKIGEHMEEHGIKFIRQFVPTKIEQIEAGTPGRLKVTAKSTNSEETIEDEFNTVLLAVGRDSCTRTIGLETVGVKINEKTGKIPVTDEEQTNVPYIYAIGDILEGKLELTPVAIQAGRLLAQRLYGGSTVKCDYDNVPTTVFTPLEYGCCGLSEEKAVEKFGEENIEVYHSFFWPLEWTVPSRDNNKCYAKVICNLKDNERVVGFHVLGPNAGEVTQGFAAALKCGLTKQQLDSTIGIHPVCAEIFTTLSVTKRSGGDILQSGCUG
Experiment: qHTS Assay for Inhibitors of Mammalian Selenoprotein Thioredoxin Reductase 1 (TrxR1): qHTS; further: nearly all actives have a fitted effect of over 65% in size
Conditions: recombinant rTrxR1, NADPH fluorescence consumption, selenite substrate; series mostly up to 114 µM; activity change, negative = inhibition: at the top concentration
In short: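 Rat TrxR1 (90 nM in the dispensed reagent) was pre-reduced with 400 uM NADPH for 5 min at room temperature, then incubated with compound for 15 min. After 400 uM selenite was added, NADPH fluorescence (Ex 340/Em 450 nm) was followed for 8 min.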
On the % scale 0 is the no-effect control and ±100 the full control effect; potency means the concentration at half of the fitted maximal effect.

Potency, inactive:
C[N+]1(CC(=O)c2cccs2)CCOCC1
COc1ccc(Cn2c(=O)n(-c3ccccc3C)c(=O)c3c4c(sc32)CN(C(C)=O)CC4)cc1

Potency, active:
O=C(CSc1nnc(-c2ccco2)n1CC1CCCO1)c1ccccc1 (stereo not drawn) 44.7 µM
COc1ccc(C(C)=O)cc1COC(=O)Cn1cnc2ccccc2c1=O 17.8 µM
CCN1CCN(C(c2cccnc2)c2cc(Cl)c3cccnc3c2O)CC1 (stereo not drawn) 4.47 µM
CC1CCN(C(=O)c2ccc(S(=O)(=O)Cc3cc(F)ccc3F)c([N+](=O)[O-])c2)CC1 10 µM
Cc1cc(C)c2c(n1)nn1c(-n3ccnc3)cc(C)nc21 8.91 µM
O=C(NC(=S)Nc1cccc(-c2ccc(CO)o2)c1)c1cccs1 39.8 µM
CC(C)S(=O)(=O)c1oc(-c2ccc(F)cc2)nc1S(=O)(=O)c1ccc(F)cc1 1 µM
Nc1ccccc1SC(C[N+](=O)[O-])c1ccccc1 (stereo not drawn) 7.94 µM
CCOC(=O)/C=C/C(=O)OCC(=O)NC(c1ccccc1)c1ccccc1 28.2 µM
COc1ccc(/C=C/C(=O)c2cc(Br)ccc(=O)c2O)cc1 35.5 µM
COc1ccc(Br)cc1C1C2C=CCC(C)C2C(=O)N1Cc1ccccc1 (stereo not drawn) 22.4 µM
c1ccc(C2CNCc3c2ccc2ccccc32)cc1 (stereo not drawn) 79.4 µM
CCOc1ccc(N2C(=O)/C(=C/c3ccc(C)o3)N(C)C2=S)cc1 31.6 µM
O=C(/C=C/c1ccco1)Nc1cccc(-c2nc3ccccc3[nH]2)c1 79.4 µM
Oc1c(C=Nc2cccc3nsnc23)ccc2ccccc12 39.8 µM
C=CCSc1nnc(N2C(=O)C(O)=C(C(=O)c3ccco3)C2c2ccc(F)cc2)s1 (stereo not drawn) 28.2 µM
CCOC(=O)C(=Cc1ccccc1OC)C(=O)OCC 44.7 µM
Clc1ccccc1CSc1nnc(-c2ccco2)c(-c2ccco2)n1 5.01 µM
Cc1ccc(S(=O)(=O)N(C)C)cc1NC(=O)C1Cc2ccccc2CN1C(=O)c1ccco1 (stereo not drawn) 39.8 µM
COc1ccc2c(c1)CCc1c(C(=O)N3CCCC3)noc1-2 35.5 µM
CCCc1[nH]nc2c1C(c1ccc(Br)s1)C(C#N)=C(N)O2 (stereo not drawn) 44.7 µM

Activity change, negative = inhibition, inactive:
Cc1cc2c(cc3c(SCc4nc(-c5ccccc5)oc4C)nnc(C)n32)o1 6.82%
O=C(c1noc2c1CCCC2)N1CCc2ccccc2C1 6.82%
CCc1ccc(NC(=O)N2CCN(C(=O)c3nsc4ccccc34)CC2)cc1 12.5% [at 57.1 µM]
O=C(NCc1ccccc1)C(=O)NCC(c1ccco1)S(=O)(=O)c1ccc(Cl)cc1 (stereo not drawn) 3.23% [at 57.1 µM]
O=C(C1COc2ccccc2O1)N(Cc1cccnc1)c1nc2c(F)cc(F)cc2s1 (stereo not drawn) 23.2% [at 57.1 µM]
CC1(C)CC(=O)c2cc(C(=O)NCc3ccccc3)c(=O)[nH]c2C1 8.76%
Cc1c(NC(=O)Cc2ccccc2)cccc1-c1nc2cccnc2s1 22.3%
Cn1cnc([N+](=O)[O-])c1Nc1ccccc1O -11.4%
CCOC(=O)c1ccc(NC(=O)c2nc(SCc3ccc(F)cc3)ncc2Cl)cc1 18.3%
CN(CCC#N)c1ccc(C=O)cc1 6.49%
COc1ccc(-c2cn3c(n2)sc2cc(C(=O)Nc4ccccc4F)ccc23)cc1 18.2%
COc1ccccc1NC(=O)c1oc2ccccc2c1NC(=O)COc1ccccc1OC 16.3%
COc1ccccc1/C=C/C(=O)NC(=S)N1CCOCC1 18.3% [at 57.1 µM]
Cc1cc(C)cc(NC(=O)CSc2nc3nccnc3c(=O)n2CCc2c[nH]c3ccccc23)c1 7.71%
CC1CC2C3CCC4=CC(=O)C=C[C@]4(C)[C@@]3(F)[C@@H](O)C[C@]2(C)[C@@]1(O)C(=O)CO (stereo partly drawn) -3.45% [at 57.1 µM]
CCOC(=O)C1=C(NC(=S)NC(=O)c2ccccc2)c2ccccc2CC1(C)C -24.4%
Cc1nnc(SCC(=O)NCc2cccs2)[nH]c1=O -32.2% [at 57.1 µM]
COc1cccc(CNC(=O)C(=O)NCC(c2cccs2)S(=O)(=O)c2ccccc2)c1 (stereo not drawn) 14.7% [at 57.1 µM]
COc1cccc(N2CCN(C3CC(=O)N(c4ccc(Cl)cc4)C3=O)CC2)c1 (stereo not drawn) -8.08%
COc1cc(C(=O)NCC(c2ccc(Cl)cc2)N2CCOCC2)cc(OC)c1OC (stereo not drawn) 8.59%
COc1ccc(-c2onc(C)c2C)cc1S(=O)(=O)NCCc1ccccc1 9.73% [at 57.1 µM]
O=C(Nc1nc2ccc(F)cc2s1)c1nc(SCc2ccccc2F)ncc1Cl 17.6%
CC(C)[C@@H]1NC(=O)c2cc([N+](=O)[O-])cc(I)c2NCCC[C@@H](C(=O)NC(CC(=O)O)C(N)=O)NC(=O)[C@H](CO)NC1=O (stereo partly drawn) -3.78%
C[C@@H]1NC(=O)c2cc([N+](=O)[O-])cc(F)c2NCCC[C@@H](C(N)=O)NC(=O)[C@H](CC(N)=O)NC1=O -7.55%
Cc1ccc(CNS(=O)(=O)c2ccc(-c3cc(C(F)(F)F)on3)s2)cc1 14.4% [at 57.1 µM]
Cc1cccc(NC(=O)Cn2cc(S(=O)(=O)Cc3ccccc3Cl)c3ccccc32)c1 15.8%
O=C(NNC1CC(=O)N(c2cccc(Cl)c2)C1=O)c1cccnc1 (stereo not drawn) -9.32%
CCn1cc(C(=O)NCc2ccccc2)c(=O)c2cc(S(=O)(=O)N3CCCCC3)ccc21 24.3%
COc1ccc(-c2nc3scc(CCNS(=O)(=O)c4cc(F)ccc4OC)n3n2)cc1OC 12.3% [at 57.1 µM]
CCOC(=O)c1c(NC(=O)c2ccc(S(=O)(=O)N(CC)CC)cc2)sc2c1CCCCC2 8.59%
Cc1c(Cl)cccc1NC(=O)C1CCCN(c2ncnc3onc(C)c23)C1 (stereo not drawn) 8.7%
CCOc1ccc(OCC)c(Nc2nc3ccccc3n3nnnc23)c1 -13.6%
CCOC(=O)Cc1ccc(NC(=O)Nc2c[nH]c(=O)[nH]c2=O)cc1 6.47%
COc1ccccc1C(=O)OCC(=O)NCCNC(=O)COC(=O)c1ccccc1OC -10.2%
Cc1oc(-c2ccccc2)nc1Cn1c(SCc2cccc(C(F)(F)F)c2)nc2cccnc21 12.9%
Cc1ccc(Nc2c(-c3ccc(Cl)cc3)nc3sccn23)c(C)c1 2.44%
Cc1ccc(C)c(Nc2nnc(-c3ccc(C)c(S(=O)(=O)N4CCCCC4)c3)c3ccccc23)c1 7.25%
O=C(Nc1ccccc1Cl)N1CCC(CN2CCCC2)CC1 -6.79%
Cc1cccc(N2CCN(C(=O)c3ccc4c(c3)CCN4S(=O)(=O)c3ccccc3)CC2)c1C 23.9%
CCN1CCC(N(Cc2ccc(F)cc2)C(=O)Nc2cc(C)ccc2C)CC1 -0.49%
CCCCNC(=O)Cn1c(SCc2cccc(Cl)c2)nc2ccncc21 12.1%
CN1CCN(c2oc(-c3ccc(COc4ccc(Cl)cc4)o3)nc2C#N)CC1 17.5%
O=C(Nc1ccccc1Cl)N1CCC(CN2CCCCC2)CC1 24.2% [at 57.1 µM]
COc1ccc(CN2C(=O)CC(Cc3ccc(C)cc3)C2=O)cc1OC (stereo not drawn) -13.1%
CC(/C=C/c1ccccc1)=N\NC(=O)C1CC1(C)c1ccccc1 (stereo not drawn) 12.3%
CCOc1ccccc1NC(=O)C1CCCN(S(=O)(=O)c2cn(C)cn2)C1 (stereo not drawn) 13.5% [at 57.1 µM]
O=C(O)c1ccccc1NC(=S)NC(NC(=O)c1ccccc1[N+](=O)[O-])C(Cl)(Cl)Cl (stereo not drawn) -0.421%
COc1ccc(-c2nc(SCC(=O)N3CCCCC3C)n[nH]2)cc1 (stereo not drawn) 8.31% [at 57.1 µM]
CSc1ccccc1N1CCN(CCCCCC(=O)NC2CCCc3ccccc32)CC1 (stereo not drawn) 9.9% [at 57.1 µM]
COc1cccc(C(=O)CC(=O)C(=O)Nc2ccc([N+](=O)[O-])cc2C)c1 -9.02%
CCOC(=O)c1c(C)oc2nc(C)nc(N(CC(C)C)CC(C)C)c12 -7.59%
CCc1ccc(NC(=O)C2CCCN2S(=O)(=O)c2ccc3nc(-c4ccccc4)[nH]c3c2)cc1 (stereo not drawn) 5.83%
C(=Nc1ccc(/C=C/c2ccnc3ccccc23)cc1)c1cc2c3c(c1)CCCN3CCC2 -19.7%
O=C(c1ccc(Br)cc1)N(Cc1cccs1)c1ccc(F)cc1 14.5%
CCc1ccc(CNC(=O)c2cc3cc4ccc(OC)cc4nc3o2)cc1 19.9%
CCOC(=O)c1ccc(N2C(=O)CC(N3CCC(C(=O)OCC)CC3)C2=O)cc1 (stereo not drawn) -18.9%
CN(C)c1ccc(/C=C/c2c3ccccc3nc3ccccc23)cc1 7.73%
CN(C)c1nc(N)nc(CSc2ccccn2)n1 10.2%
O=C1C2C(c3ccccc3)CC=CC2C(c2ccoc2)N1Cc1ccccc1 (stereo not drawn) -7.81%
Cc1cccc(NC(=O)C2CCN(S(=O)(=O)c3c(C)noc3/C=C/c3ccco3)CC2)c1 -7.03%
COc1cccc(OCCn2c(-c3ccc(Br)cc3)nc3ccccc3c2=O)c1 19.9%
CCC(=O)N1CCc2cc(Br)cc(S(=O)(=O)CCC(=O)NCc3ccccc3OC)c21 13.2%
Cc1cc(C)c(NC(=O)CN2C(=O)c3cccnc3Oc3ccc(Cl)cc32)c(C)c1 12%
Cc1ccc(C2=C/C(=C\c3cccnc3)C(=O)O2)cc1 31.3%
COc1ccc(Cl)cc1C(=O)NNC(=S)NC(=O)/C=C/c1ccco1 7.92%
CCN(CC)/[N+]([O-])=N/Oc1cc(O/[N+]([O-])=N/N2CCCC2CO)c([N+](=O)[O-])cc1[N+](=O)[O-] (stereo not drawn) 27.8%
CCOc1ccccc1NC(=O)CCn1cnnn1 -3.59% [at 57.1 µM]
Cc1cccc(-n2ccnc2SCC(=O)Nc2cccc3ccccc23)c1C 12.3% [at 57.1 µM]
O=[N+]([O-])c1cc(-c2nc(-c3ccccc3)no2)ccc1NCc1ccco1 17.5%
Cc1nn(CC(=O)O)c(=O)c2cc3cc(F)ccc3n12 18.2%
COc1ccc2c(c1)CCc1c(C(=O)Nc3cc(C)ccc3O)noc1-2 24%
CCc1ccccc1N1C(=O)C2C3CC(=O)C(c4ccccc43)C2C1=O (stereo not drawn) 9.08%
COc1ccccc1NC(=O)c1cc(C2CC2)nc2c1c(C)nn2-c1ccc(C)cc1 8.82%
O=C(Cn1c(=O)n(-c2ccc(F)cc2)c(=O)c2sc3ccccc3c21)NC1CCCC1 12.1%
CC1(C)C=Cc2c(ccc(C(=O)/C=C/c3ccccc3)c2O)O1 6.58%
